Nrf2 block: inhibitors of Nrf2 signaling; A549 ARE-Fluc reporter, luciferase luminescence, 18-24 h; 2.1% of 360,000 active; AID 504444; Potency, µM (series often up to 46 µM), without a hit: top-dose activity change, negative = inhibition, actives largely listed as inhibitors; further: on the % scale 0 is the no-effect control and ±100 the full control effect; nearly all actives have a fitted effect of over 60% in size
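Reporter: ARE-Fluc in A549. Exposure: 18-24 h, 37 °C, 5% CO2, 5% FBS OPTI-MEM. Readouts: fluorescent cytotoxicity (CellTiter-Fluor), then luminescent Nrf2 signal after BugLite.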
ATXN viability: viability counter-screen for ATXN expression inhibitors | S2 cells (HEK-293 line with an ATXN2-luciferase reporter) viability, CellTiter-Fluor protease fluorescence, 24 h | Potency, µM (doses to about 56.7 µM), hits mostly cytotoxic | 0.49% of 400,000 active; further: nearly all actives have a fitted effect of over 40% in size
A549 tox: A549 cytotoxicity, counter-screen for Nrf2 inhibitors; AID 504648; 0.16% of 390,000 active; Potency, µM (doses to about 46 µM), inactives show at the top dose activity change, negative = cytotoxicity, usual class: inhibitors; A549 ARE-Fluc cells, CellTiter-Fluor viability, 18-24 h; further: on the % scale 0 is the no-effect control and ±100 the full control effect
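A549 ARE-Fluc cells in 5% FBS OPTI-MEM, 5000 cells/well, rested 2 h then exposed to compounds in concentration-response for 18-24 h at 37 °C. Viability by CellTiter-Fluor fluorescence (Ex 405/Em 525) after 30 min; luciferase luminescence (BugLite, 15 min, RT) read afterwards.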
HepG2 tox: kills HepG2 cells in TGF-b inhibitor counter-screen; HepG2 CAGA-GFP viability, ATP luminescence, 18 h; Potency, µM (highest dose often 46.1 µM), inactives show top-dose activity change, negative = cytotoxicity, actives largely listed as cytotoxic; 0.76% of 410,000 active; AID 588856
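CellTiter-Glo luminescence gave cytotoxicity after 18 hours at 37 degrees C. The cells were HepG2 CAGA-GFP in 1% FBS DMEM, stimulated with 500 pg/mL TGF-beta after compound addition. %Activity was normalised to no-cell wells (complete cell-killing) and DMSO (no toxicity), and curves were fitted and classified.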
TGFb inhibitor: blocks TGF-b signaling. HepG2 CAGA-GFP TGF-b/SMAD3 reporter, GFP fluorescence, 18 h; TGF-beta stimulated, 500 pg/mL final. Potency, µM (top dose mostly 46.1 µM), without a hit: top-dose activity, negative = inhibition, actives largely listed as inhibitors. 1.2% of 410,000 active. AID 588855; further: on the % scale 0 is the no-effect control and ±100 the full control effect; nearly all actives have a fitted effect of over 65% in size
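Inhibition was scored as loss of TGF-beta-induced (500 pg/mL final, 18 hours, 37 degrees C) GFP in HEPG2 cells carrying a CAGA-GFP reporter, in DMEM with 1% FBS. Well GFP was summed per cell; Activity was normalised to unstimulated and stimulated DMSO wells, then concentration-response fitting.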
ATXN2 expr inh: reduces ATXN2 reporter expression in HEK-293 cells | HEK-293 ATXN2-luciferase reporter, luminescence, 24 h | Potency, µM (doses to about 57 µM), for inactives: top-dose activity change, negative = inhibition, actives largely listed as inhibitors | 0.72% of 360,000 active | AID 1745845; further: on the % scale 0 is the no-effect control and ±100 the full control effect; nearly all actives have a fitted effect of over 55% in size
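ATXN2-luciferase reporter cells (luciferase flanked by upstream and downstream ATXN2 gene portions) were treated 24 h at 37 °C with compounds at up to 57 uM. SteadyGlo luminescence gave expression; GF-AFC fluorescence gave viability.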
The depositor's hits bear a star; i = inactive; u = inconclusive; x = not tested or not shown; ! = not active in a repeat. An excerpt weighted towards active compounds, which were near 3.8% of everything screened. The call rests on the fitted dose curve; in most records, active means well fitted curve in the direction sought with a large enough effect; inconclusive means small, poorly fitted or top-dose-only effect, or another doubt; inactive means no such curve, though single readings can be large; an effect the other way counts as inactive or inconclusive. Potency means the concentration at half of the fitted maximal effect.

SMILES | Nrf2 block | ATXN viability | A549 tox | HepG2 tox | TGFb inhibitor | ATXN2 expr inh
CCOC(=O)/C(=C/c1c(C)n(C)c2ccc([N+](=O)[O-])cc12)C(C)=O | -9% | u | -1% | -53% | 16µM* | -29%
CCN(CC)CCN1C(=O)c2cccc3cc(N)cc(c23)C1=O | u | u | u | -13% | u | u
CCn1c(=NC(=O)CS(=O)(=O)c2ccc(F)cc2)sc2cccc(OC)c21 | 21µM* | i | -1% | -16% | 0% | -18%
COc1cc(N=Nc2ccc(C(=O)N(C)C)cc2)c(C)cc1N | u | i | 0% | -9% | 16% | 58%
CC(C)CCn1c(/C=C/c2ccccc2)nc2ccccc21 | u | u | 4% | 10µM* | u | -9%
CC1CN(C(=O)/C=C/c2ccc([N+](=O)[O-])s2)CC(C)O1 (stereo unspecified) | 17% | i | -15% | 10µM* | u | -24%
COc1ccc(OC)c(NC(=O)CN2C(=O)COc3ccc(S(=O)(=O)NC4CCCC4)cc32)c1 | x | x | 0% | -2% | -26% | x
Cc1ccccc1C(=O)N1CCN(c2ccc(NC(=S)NC(=O)c3ccco3)cc2)CC1 | u | 14µM* | 10% | -24% | u | x
Cc1ccc(NC(=O)N2CCC(c3nc4c(nnn4Cc4cccc(Cl)c4)c(=O)[nH]3)CC2)cc1 | x | i | -2% | -21% | u | -18%
Cc1cc(C)nc(/N=C(\N)Nc2ccc(-c3ccccc3)cc2)n1 | u | i | -14% | -27% | u | u
COc1ccc(C(NC(C)=O)c2ccc3cccnc3c2O)c(OC)c1 (stereo unspecified) | x | u | u | -7% | -13% | 1.8µM*
COc1ccc(NC(=O)CC2C(=O)N(Cc3ccccc3)C(=S)N2CCN2CCOCC2)cc1 (stereo unspecified) | -20% | i | -11% | -11% | -7% | -24%
CCOc1ccc(CCNC(=O)c2cc3ccccn3n2)cc1OCC | 21µM* | u | -7% | -17% | -9% | -14%
CC(N)c1csc(NC(=O)Nc2cccc(C(F)(F)F)c2)n1 (stereo unspecified) | x | u | x | 20µM* | u | u
O=C(NC(=S)N1CCN(c2nc(-c3ccccc3)cs2)CC1)c1cncc(Br)c1 | 23µM* | u | -22% | -47% | u | u
N=c1ncn(Cc2ccccc2)c2nc(SCCOc3ccccc3)[nH]c12 | 2% | u | -6% | 1% | -30% | 7%
C=CCOC(=O)c1[nH]c2c(c1C)C(=O)CC(c1cc(OC)c(OC)c(OC)c1)C2 (stereo unspecified) | 10µM* | u | -30% | -26% | -19% | u
COc1ccc(N(C)C(=O)c2cn(CC(C)C)c(=O)c3cc(OC)c(OC)cc23)c(OC)c1 | 3% | i | -1% | 7.1µM* | 0% | -15%
CC1CCCCN1S(=O)(=O)c1cc2c(=O)nc3ccccn3c2cc1Cl (stereo unspecified) | x | i | -2% | 5% | 2% | 7%
C=C1CC2(OC1=O)c1ccccc1CCc1ccccc12 | 16µM* | x | u | 14µM* | 8.9µM* | 6µM*
COc1ccc(-n2ncc(C(=O)NCc3ccc4c(c3)OCO4)c2C2CCN(C(=O)OC(C)(C)C)CC2)cc1 | 16µM* | x | -14% | -14% | u | x
COc1ccc(/C=C2\SC(=O)N(CC(=O)NC3CCS(=O)(=O)C3)C2=O)cc1 (stereo unspecified) | -6% | i | 9% | -28% | -7% | -4%
Cc1nn(-c2ccccc2)c(C)c1/C=N/NC(=O)c1cc(C(C)(C)C)[nH]n1 | x | i | -5% | -8% | -10% | 1%
CN(Cc1ccc(Cl)cc1)C(CCc1ccccc1)C(=O)NC1CCCCC1 (stereo unspecified) | x | i | x | -25% | u | -14%
O=C1NCCN1CCNc1nc(NCC2CC2)nc2cc(-c3ccccc3)sc12 | x | u | x | -27% | -10% | -11%

Bioassay records: PubChem, National Center for Advancing Translational Sciences (NCATS)
